By inhibition is commonly meant the relative decrease from the control value, in per cent.

Among the data in ChEMBL document CHEMBL1961873, “Compounds: GSK PKIS; Assays: Nanosyn kinase panel” (2012) are inhibition values, retold here.

For assay [1], the target named is Protein kinase C gamma type (Homo sapiens) (UniProt P05129). Particulars: at 1 µM.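 Further: each value is an averaged percent inhibition of the enzyme.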
The target of assay [2] is T1, Protein kinase C iota type (Homo sapiens) (UniProt P41743).
T1 sequence (whole entry): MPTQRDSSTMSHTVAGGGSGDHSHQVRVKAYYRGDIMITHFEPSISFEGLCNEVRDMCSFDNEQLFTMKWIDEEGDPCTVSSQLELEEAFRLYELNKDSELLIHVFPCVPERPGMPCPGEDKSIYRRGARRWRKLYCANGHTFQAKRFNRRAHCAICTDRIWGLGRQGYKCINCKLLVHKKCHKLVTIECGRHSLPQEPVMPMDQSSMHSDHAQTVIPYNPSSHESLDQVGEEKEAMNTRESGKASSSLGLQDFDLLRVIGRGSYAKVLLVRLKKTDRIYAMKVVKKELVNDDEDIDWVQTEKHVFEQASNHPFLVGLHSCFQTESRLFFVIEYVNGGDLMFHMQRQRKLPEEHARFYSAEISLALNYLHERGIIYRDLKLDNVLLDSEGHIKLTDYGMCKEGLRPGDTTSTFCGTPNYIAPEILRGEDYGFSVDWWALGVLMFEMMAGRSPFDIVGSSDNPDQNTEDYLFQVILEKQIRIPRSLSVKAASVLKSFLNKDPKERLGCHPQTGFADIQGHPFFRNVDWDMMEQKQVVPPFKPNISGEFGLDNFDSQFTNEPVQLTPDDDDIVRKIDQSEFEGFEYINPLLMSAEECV
The settings on record: at 0.1 µM.

Assay [3] concerns the target T1, Protein kinase C iota type (Homo sapiens). The settings on record: at 1 µM.
The target in assay [4] is Protein kinase C theta type (Homo sapiens) (UniProt Q04759). The settings on record: at 0.1 µM.
Chain of Protein kinase C theta type (Homo sapiens) (Q04759 whole entry, looked up): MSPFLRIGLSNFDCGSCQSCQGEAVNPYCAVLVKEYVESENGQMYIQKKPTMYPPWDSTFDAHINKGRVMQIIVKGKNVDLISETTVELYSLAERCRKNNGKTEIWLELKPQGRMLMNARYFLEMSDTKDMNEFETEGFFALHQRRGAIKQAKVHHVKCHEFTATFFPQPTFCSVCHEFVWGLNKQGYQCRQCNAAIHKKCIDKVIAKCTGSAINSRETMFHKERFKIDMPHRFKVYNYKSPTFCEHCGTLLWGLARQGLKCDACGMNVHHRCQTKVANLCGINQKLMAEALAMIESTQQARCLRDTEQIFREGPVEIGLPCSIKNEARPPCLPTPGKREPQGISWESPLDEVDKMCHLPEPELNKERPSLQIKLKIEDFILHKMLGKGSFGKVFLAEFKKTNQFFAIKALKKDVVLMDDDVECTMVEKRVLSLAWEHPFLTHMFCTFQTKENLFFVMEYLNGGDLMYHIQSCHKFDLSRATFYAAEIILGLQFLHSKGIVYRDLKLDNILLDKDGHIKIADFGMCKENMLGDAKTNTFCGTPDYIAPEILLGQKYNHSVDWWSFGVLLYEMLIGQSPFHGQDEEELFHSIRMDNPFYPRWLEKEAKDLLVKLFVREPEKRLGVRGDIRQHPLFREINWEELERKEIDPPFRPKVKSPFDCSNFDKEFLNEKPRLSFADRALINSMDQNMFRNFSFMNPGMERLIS
Assay [5] shares this target. Particulars: at 1 µM.
Assay [6] deals with Protein kinase C beta type (Homo sapiens) (UniProt P05771). The settings on record: at 0.1 µM.
Chain of Protein kinase C beta type (Homo sapiens) (P05771 2-671 limits assumed): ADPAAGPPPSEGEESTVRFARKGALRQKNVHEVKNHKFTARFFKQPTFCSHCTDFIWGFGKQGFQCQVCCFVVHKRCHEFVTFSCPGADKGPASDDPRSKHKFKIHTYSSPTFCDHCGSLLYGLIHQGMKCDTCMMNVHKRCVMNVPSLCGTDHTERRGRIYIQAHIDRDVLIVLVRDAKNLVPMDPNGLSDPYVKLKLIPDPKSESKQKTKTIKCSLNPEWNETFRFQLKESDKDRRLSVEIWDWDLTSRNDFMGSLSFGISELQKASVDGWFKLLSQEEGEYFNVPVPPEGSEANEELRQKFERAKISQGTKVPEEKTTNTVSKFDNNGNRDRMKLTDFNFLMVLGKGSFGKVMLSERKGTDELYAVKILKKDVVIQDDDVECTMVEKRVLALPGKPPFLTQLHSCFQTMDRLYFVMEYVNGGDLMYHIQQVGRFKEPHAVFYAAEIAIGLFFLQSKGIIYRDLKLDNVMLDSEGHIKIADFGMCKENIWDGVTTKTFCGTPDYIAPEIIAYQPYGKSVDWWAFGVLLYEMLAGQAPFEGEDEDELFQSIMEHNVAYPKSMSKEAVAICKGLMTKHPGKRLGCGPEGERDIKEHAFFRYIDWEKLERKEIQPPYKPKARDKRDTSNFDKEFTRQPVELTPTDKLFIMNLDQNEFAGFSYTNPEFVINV
Assay [7] shares this target. Particulars: at 1 µM.
Assay [8] has as its target T2, Serine/threonine-protein kinase D1 (Homo sapiens) (UniProt Q15139).
T2 sequence (whole entry): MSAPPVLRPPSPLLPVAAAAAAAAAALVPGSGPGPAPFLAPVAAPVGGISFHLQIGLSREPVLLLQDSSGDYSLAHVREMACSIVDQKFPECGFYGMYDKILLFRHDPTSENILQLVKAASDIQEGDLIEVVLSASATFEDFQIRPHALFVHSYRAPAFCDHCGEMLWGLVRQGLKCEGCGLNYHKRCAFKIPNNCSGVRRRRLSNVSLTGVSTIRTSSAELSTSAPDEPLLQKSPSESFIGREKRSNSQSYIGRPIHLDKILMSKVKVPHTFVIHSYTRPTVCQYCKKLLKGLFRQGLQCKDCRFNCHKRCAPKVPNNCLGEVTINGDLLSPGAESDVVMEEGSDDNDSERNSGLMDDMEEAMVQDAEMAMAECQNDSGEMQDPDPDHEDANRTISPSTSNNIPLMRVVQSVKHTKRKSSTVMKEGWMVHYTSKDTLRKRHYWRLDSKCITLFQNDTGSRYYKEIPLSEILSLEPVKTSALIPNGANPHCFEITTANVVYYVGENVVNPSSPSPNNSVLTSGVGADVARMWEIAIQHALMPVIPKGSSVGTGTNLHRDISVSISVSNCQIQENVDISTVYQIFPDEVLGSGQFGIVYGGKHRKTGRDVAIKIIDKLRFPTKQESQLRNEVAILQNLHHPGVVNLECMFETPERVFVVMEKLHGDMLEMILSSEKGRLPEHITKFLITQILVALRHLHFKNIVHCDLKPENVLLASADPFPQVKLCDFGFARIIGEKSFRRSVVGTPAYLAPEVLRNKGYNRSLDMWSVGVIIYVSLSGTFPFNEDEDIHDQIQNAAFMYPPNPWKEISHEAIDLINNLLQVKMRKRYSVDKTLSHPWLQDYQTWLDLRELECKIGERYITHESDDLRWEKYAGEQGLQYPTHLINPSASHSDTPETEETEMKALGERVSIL
The settings on record: at 0.1 µM.

In assay [9] the target is T2, Serine/threonine-protein kinase D1 (Homo sapiens). The settings on record: at 1 µM.
In assay [10] the target is T3, Serine/threonine-protein kinase D2 (Homo sapiens) (UniProt Q9BZL6).
T3 sequence (whole entry): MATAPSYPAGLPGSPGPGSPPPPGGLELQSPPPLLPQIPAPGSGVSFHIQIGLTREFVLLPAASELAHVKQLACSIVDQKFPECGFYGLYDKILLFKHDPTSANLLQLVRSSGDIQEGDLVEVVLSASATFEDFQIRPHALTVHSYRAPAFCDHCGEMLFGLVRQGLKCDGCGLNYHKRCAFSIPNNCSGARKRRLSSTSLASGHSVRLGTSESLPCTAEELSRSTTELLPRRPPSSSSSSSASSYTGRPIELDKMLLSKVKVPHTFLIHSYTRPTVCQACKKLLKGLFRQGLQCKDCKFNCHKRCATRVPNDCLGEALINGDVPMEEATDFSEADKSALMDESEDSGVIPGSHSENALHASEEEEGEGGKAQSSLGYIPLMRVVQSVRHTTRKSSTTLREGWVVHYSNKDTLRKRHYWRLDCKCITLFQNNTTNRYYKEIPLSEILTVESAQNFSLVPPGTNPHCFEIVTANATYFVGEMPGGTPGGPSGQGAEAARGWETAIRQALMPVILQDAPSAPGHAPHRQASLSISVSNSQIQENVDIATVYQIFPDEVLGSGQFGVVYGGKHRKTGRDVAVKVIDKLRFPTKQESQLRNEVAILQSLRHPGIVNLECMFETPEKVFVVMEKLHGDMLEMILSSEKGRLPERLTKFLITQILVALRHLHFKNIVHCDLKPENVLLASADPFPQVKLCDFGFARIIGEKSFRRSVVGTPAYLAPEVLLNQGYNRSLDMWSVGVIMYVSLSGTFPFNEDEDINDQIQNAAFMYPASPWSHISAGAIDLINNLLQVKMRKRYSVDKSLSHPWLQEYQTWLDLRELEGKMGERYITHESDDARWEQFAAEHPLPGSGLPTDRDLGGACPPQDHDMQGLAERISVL
The settings on record: at 0.1 µM.

Assay [11] has as its target T3, Serine/threonine-protein kinase D2 (Homo sapiens). Particulars: at 1 µM.
Assay [12] addresses T4, Serine/threonine-protein kinase D3 (Homo sapiens) (UniProt O94806).
T4 sequence (whole entry): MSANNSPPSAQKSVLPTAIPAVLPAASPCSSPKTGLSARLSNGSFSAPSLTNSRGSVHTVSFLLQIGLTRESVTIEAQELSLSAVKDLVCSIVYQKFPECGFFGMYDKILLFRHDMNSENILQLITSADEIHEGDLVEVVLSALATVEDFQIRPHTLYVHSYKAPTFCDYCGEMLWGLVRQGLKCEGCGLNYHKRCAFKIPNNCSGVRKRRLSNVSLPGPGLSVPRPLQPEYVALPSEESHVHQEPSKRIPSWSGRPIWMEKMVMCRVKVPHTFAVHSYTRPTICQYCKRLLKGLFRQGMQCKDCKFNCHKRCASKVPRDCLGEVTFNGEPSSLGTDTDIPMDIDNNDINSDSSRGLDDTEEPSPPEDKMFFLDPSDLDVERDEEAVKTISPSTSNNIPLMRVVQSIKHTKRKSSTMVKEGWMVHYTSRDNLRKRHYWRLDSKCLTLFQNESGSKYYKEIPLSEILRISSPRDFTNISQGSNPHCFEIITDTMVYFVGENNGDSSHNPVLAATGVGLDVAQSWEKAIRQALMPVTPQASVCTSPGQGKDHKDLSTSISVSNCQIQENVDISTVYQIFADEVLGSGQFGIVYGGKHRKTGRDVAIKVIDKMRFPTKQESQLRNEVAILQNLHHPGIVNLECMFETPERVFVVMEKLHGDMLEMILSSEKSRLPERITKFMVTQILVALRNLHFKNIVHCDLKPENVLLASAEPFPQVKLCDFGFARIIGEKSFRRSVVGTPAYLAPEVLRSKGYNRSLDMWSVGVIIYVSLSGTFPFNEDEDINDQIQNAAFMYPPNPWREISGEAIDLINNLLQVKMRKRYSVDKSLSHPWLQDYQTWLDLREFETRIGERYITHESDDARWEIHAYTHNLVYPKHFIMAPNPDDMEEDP
The settings on record: at 0.1 µM.

Assay [13] has as its target T4, Serine/threonine-protein kinase D3 (Homo sapiens). Particulars: at 1 µM.
Assay [14] has as its target T5, cGMP-dependent protein kinase 1 (Homo sapiens) (UniProt Q13976).
T5 sequence (whole entry): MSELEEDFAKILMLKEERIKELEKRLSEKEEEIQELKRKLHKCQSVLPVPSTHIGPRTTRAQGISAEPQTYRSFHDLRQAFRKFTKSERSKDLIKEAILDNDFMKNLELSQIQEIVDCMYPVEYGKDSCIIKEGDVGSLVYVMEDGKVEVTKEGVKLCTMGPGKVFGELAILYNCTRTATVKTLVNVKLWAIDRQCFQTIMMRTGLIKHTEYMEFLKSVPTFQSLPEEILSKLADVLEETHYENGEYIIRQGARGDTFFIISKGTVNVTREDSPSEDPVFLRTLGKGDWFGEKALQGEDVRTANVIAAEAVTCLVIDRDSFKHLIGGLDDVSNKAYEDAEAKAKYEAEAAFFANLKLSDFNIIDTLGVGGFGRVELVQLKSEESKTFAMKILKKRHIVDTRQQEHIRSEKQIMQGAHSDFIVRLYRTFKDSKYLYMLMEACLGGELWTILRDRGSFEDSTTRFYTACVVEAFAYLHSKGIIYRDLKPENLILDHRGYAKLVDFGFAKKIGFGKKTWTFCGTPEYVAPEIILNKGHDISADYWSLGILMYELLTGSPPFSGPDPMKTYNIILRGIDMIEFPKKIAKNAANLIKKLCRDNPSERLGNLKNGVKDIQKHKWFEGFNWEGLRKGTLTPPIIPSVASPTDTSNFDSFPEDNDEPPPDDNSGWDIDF
Particulars: at 0.1 µM.

In assay [15] the target is T5, cGMP-dependent protein kinase 1 (Homo sapiens). The settings on record: at 1 µM.
Assay [16] addresses T6, cGMP-dependent protein kinase 2 (Homo sapiens) (UniProt Q13237).
T6 sequence (whole entry): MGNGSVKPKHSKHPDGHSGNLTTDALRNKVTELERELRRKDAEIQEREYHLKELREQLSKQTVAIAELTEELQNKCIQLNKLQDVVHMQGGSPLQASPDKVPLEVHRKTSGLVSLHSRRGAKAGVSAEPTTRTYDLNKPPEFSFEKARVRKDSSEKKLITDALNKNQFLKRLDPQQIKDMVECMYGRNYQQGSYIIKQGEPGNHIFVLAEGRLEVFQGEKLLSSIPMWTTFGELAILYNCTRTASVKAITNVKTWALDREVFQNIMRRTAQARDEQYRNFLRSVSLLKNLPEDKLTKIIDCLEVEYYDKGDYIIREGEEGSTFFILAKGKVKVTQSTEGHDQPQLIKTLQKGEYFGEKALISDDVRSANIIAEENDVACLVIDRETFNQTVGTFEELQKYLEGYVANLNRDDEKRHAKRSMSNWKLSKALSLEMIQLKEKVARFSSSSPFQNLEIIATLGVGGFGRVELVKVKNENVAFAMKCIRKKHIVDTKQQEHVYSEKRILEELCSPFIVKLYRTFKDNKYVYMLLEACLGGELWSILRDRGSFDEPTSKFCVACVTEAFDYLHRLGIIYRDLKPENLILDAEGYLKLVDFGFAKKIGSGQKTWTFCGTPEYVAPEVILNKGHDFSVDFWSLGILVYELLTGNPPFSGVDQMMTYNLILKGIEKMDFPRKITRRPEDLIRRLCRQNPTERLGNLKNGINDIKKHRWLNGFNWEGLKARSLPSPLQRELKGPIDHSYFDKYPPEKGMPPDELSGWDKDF
Particulars: at 0.1 µM.

The target in assay [17] is T6, cGMP-dependent protein kinase 2 (Homo sapiens). The settings on record: at 1 µM.
Assay [18] deals with T7, cAMP-dependent protein kinase catalytic subunit PRKX (Homo sapiens) (UniProt P51817).
T7 sequence (whole entry): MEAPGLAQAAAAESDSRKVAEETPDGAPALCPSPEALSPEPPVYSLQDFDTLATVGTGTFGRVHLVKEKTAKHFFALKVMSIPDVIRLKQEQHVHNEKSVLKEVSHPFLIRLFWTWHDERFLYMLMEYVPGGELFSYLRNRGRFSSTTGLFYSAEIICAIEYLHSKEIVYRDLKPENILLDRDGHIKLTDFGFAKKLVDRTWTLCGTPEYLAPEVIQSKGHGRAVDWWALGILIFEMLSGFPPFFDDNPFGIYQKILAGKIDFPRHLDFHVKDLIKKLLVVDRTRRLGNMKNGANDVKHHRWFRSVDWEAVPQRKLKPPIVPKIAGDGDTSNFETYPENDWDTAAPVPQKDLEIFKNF
The settings on record: at 0.1 µM.

Assay [19] addresses T7, cAMP-dependent protein kinase catalytic subunit PRKX (Homo sapiens). Particulars: at 1 µM.
The target in assay [20] is Rho-associated protein kinase 1 (Homo sapiens) (UniProt Q13464). Particulars: at 0.1 µM.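 Further: values are mean percent inhibition of ROCK1.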
Chain of Rho-associated protein kinase 1 (Homo sapiens) (Q13464 2-1354 limits assumed): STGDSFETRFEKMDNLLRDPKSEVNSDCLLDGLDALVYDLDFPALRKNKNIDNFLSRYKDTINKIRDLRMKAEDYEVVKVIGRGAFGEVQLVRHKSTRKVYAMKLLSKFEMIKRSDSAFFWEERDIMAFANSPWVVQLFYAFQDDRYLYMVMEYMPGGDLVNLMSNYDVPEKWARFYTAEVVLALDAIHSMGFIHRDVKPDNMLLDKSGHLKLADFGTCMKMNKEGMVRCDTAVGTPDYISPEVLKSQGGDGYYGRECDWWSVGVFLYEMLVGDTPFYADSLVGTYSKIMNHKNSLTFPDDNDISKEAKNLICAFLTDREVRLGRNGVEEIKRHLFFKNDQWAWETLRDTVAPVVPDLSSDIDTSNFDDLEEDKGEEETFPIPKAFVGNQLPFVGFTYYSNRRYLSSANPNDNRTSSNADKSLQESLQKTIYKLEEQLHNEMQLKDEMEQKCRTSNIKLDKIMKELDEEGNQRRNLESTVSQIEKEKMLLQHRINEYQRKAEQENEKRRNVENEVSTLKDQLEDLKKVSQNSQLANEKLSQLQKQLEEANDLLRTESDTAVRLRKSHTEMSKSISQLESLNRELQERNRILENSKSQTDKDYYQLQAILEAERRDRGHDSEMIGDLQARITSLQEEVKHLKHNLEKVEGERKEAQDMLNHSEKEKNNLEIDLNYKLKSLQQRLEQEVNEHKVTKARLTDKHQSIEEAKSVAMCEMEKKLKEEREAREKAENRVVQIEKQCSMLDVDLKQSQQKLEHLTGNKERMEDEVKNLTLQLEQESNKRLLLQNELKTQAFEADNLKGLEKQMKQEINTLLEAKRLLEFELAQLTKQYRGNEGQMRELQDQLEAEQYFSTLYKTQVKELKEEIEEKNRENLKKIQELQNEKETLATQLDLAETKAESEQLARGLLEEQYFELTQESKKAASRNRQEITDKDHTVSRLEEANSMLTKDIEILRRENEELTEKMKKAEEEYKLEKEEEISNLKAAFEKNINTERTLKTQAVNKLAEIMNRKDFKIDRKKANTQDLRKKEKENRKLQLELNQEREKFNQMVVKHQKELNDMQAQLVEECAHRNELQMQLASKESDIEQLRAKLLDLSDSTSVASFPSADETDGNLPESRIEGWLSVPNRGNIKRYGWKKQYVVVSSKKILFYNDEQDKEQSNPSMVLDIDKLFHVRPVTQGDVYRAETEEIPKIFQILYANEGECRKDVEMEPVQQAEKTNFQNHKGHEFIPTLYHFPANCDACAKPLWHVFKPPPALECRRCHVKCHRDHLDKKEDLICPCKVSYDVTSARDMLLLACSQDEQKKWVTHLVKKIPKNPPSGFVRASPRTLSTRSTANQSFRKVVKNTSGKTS

SMILES strings stand for the structures.

For `COc1cc(C)c(N(C)C(=O)CN(C)C)cc1Nc1nc(Nc2cccc(F)c2C(N)=O)c2cc[nH]c2n1`, the inhibition in assay [1] is 0.07%; in assay [2] it was 0.9%; in assay [3] it was 1.43%; in assay [4], -0.27%; in assay [5], -0.14%; in [6], 0.9%. Besides, the inhibition in assay [7] was 0.92%; in assay [8], -1.96%; in assay [9], -0.45%; in assay [10], -2.04%; in assay [11] it was -0.62%; in assay [12], -1.31%. Moreover, the inhibition in assay [13] came to 0.06%; in assay [14], 0.67%; in assay [15], 3.77%; in [16] it was 2.1%; in assay [17], 2.31%; in assay [18], 0.78%. Further, the inhibition in assay [19] was -0.64%; in assay [20], 0.77%.
For `COc1ccc2ncn(-c3cc(O[C@H](C)c4ccccc4Cl)c(C(N)=O)s3)c2c1`, the inhibition in [1] was 2.27%; in assay [2], 4.03%; in assay [3], 3.88%; in assay [4], 2.43%; in assay [5], 2.69%; in assay [6], 1.24%. Moreover, the inhibition in [7] was 2.97%; in assay [8], -0.01%; in [9] it was -0.79%; in assay [10] it was -0.02%; in assay [11], -2.98%; in assay [12] it was 0.19%. Also, the inhibition is -0.76% in [13]; 3.47% in assay [14]; 3.01% in assay [15]; 3.48% in assay [16]; 4.43% in assay [17]; 4.11% in [18]. The inhibition in [19] turned out to be 1.58%; in assay [20], 1.76%.
